Screen size: about 300,000 compounds; about 1,500 (0.5%) were called active. The entries come from a sample that favours actives as a whole. A number with no mark means an inactive call.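 How the source made its calls: active means inhibition above the mean of all tested compounds plus 3 SD, set per screening campaign (cut at about 17% in these data); inactive means the rest.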

As usually defined, the inhibition is the drop in the measured response relative to a control, in per cent.

For the assay, the system named is cathepsin L1 (Fasciola hepatica). In words: Fasciola hepatica cathepsin L1 inhibitors, primary screen, counter-screen for PFM18AAP inhibitor project, biochemical, QFRET, fluorogenic peptide substrate (AID 1906).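 Further: 0% = plate median of test compound wells and 100% = 1 µM Z-Phe-Ala-diazomethylketone.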 To be noted: recombinant F. hepatica cathepsin L1, Z-Leu-Arg-MCA fluorescence; at 5.96 µM; hits give high values.
Consider `CC(=O)c1ccc(NC(=O)Cn2c(=O)oc3ccccc32)cc1`, for which the inhibition is 5.59%.
As to `COCCN(C(=O)C(C)C)c1nnc(-c2ccc(C(C)(C)C)cc2)s1`, the inhibition is 3.51%.
In the case of `N#Cc1nc(N)nc(N(c2ccccc2)c2ccccc2)n1`, the inhibition was 56.4% (active).
As to `COc1ccc(NC(=O)NCCN2CCN(c3ccc(C)cc3)CC2)c(Cl)c1`, the inhibition was 2.74%.
For the molecule `CCN(CC)CCNS(=O)(=O)c1ccc(/C=C/C(=O)O)cc1`, the inhibition is 8.82%.
For the molecule `CC(=O)c1cc(C#N)c(N2CC(C)OC(C)C2)nc1C` (stereo not drawn), the inhibition was 20% (active).
Consider `Cc1ccc(C2C(C#N)C(C#N)N3CCCN23)cc1` (stereo not drawn), for which the inhibition is 1.37%.
Regarding `CCOC(=O)Cc1ncccc1C(=O)Nc1ccc(OC(F)(F)F)cc1`, the inhibition is 2.95%.
The result for `Cc1ccc(S(=O)(=O)CC(=O)Nc2nnc(C)s2)cc1` reads -3.43%; that for `O=C1C(Cl)=C(N2CCOCC2)C(=O)N1c1ccccc1`, 42.9% (active).
With `O=C(O)CSCC(=O)Nc1cccc(C(F)(F)F)c1`, the inhibition is 16.9% (active).
As for `CCOc1cc(NS(=O)(=O)c2ccc(OC)cc2)c(OCC)cc1NC(C)=O`, the inhibition was -2.89%.
For `O=C(NNc1ccccn1)c1ccc(Cl)nc1`, the inhibition is 1.75%.
For `CCCC(=O)Nc1cc(OCC)c(NC(=O)NC2CCCCC2)cc1OCC`, the inhibition was -3.59%.
Take `C=CCSc1nsc(NC(=O)Nc2cccc(C(C)=O)c2)n1`: the inhibition is 3.26%.
For `CC(=O)N(CCCN(C)C)c1nc2ccc(C)cc2s1`, the inhibition was 2.99%.
As to `O=C(CSCc1cccs1)N1CCCC1`, the inhibition is -3.58%.
Take `C/C=C(\C)C(=O)NCCN1C2=NC[C@H](Cc3ccc(O)cc3)N2C[C@@H]1Cc1ccc(OC)cc1`: the inhibition is -2.36%.
With `O=C(CSC1CC(=O)N(CCc2ccccc2)C1=O)Nc1ccc(Cl)cc1` (stereo not drawn), the inhibition is -0.89%.
For the molecule `CC1CCN(S(=O)(=O)c2ccc3ncn(CC(=O)N(C)C4CCCCC4)c(=O)c3c2)CC1`, the inhibition is 1.81%.
`CCSc1nsc(NC(=O)Nc2cccc(C(C)=O)c2)n1`: the inhibition was 18.9% (active).
For `CCOC(=O)c1c(-c2ccc(C)cc2)csc1/N=C(\C)C1=C(O)c2ccccc2C1=O` the value was 1.32%; for `COc1ccc(NC(=O)CN2C(=O)COc3ccc(S(=O)(=O)N4CCOCC4)cc32)cc1`, -1.53%.
Regarding `O=C(CN1CCN(S(=O)(=O)c2ccc(Cl)s2)CC1)NCc1ccc(Cl)cc1`, the inhibition was -3.91%.
For `CCOC(=O)c1cc(NC(=O)c2cccnc2)ccn1` the value was -0.7%.
For the molecule `Cc1cccc(NC(=O)c2cc(S(=O)(=O)N3CCC4(CC3)OCCO4)ccc2F)c1`, the inhibition is -2.65%.
Turning to `CCCCCCCNC(=O)C1(CC2CC(c3cccc(Br)c3)=NO2)CCN(C(=O)c2cc(OCC)c(OCC)c(OCC)c2)CC1` (stereo not drawn), the inhibition was 30% (active).
As for `Cc1ccc(-c2nnc(C)c(N3CC(C)OC(C)C3)n2)cc1` (stereo not drawn), the inhibition is 1.07%.
The result for `Cc1cc2cc3c(N)[nH]nc3nc2cc1C` reads 0.69%; that for `O=C(Nc1cccnc1Oc1ncnc2cc(Cl)ccc12)c1ccc(F)cc1`, 19.2% (active); that for `CN(C)C(CNC(=O)CCCOc1ccccc1)c1ccco1` (stereo not drawn), -6.17%.
Regarding `N#C/C(=C\c1ccccc1)c1n[nH]c(Cn2cncn2)n1`, the inhibition is 3.03%.
Take `Cc1ccc(NC(=S)N(CCCN2CCC(C)CC2)Cc2ccco2)cc1`: the inhibition was -0.39%.
The result for `CCOc1cc(N2CCOCC2)c(OCC)cc1NC(=O)COc1cccc(Cl)c1` reads 30.1% (active); that for `CC(OC(=O)CNC(=O)c1ccc(Cl)c([N+](=O)[O-])c1)C(=O)NCc1ccco1` (stereo not drawn), -10.4%.
The result for `CCC(C)NC(=O)c1cc(Cl)ccc1OC` (stereo not drawn) reads 0.5%.
For the molecule `NC(=O)C1CCN(C(=O)/C(=C/c2ccco2)NC(=O)c2ccccc2)CC1`, the inhibition is 3.81%.
As to `COc1ccccc1C(=O)COC(=O)CSCC(=O)Nc1cc(C)on1`, the inhibition was -19.3%.
For `COc1ccc(CCNC(=O)COC(=O)C2CCCCC2)cc1` the value was -2.54%.
As to `Cc1cc(C)cc(NC(=O)COc2coc(CN3CCN(c4ccccc4)CC3)cc2=O)c1`, the inhibition is -0.61%.
The result for `Cc1cccc(-n2c(SCC(=O)Nc3cccc(S(=O)(=O)NC4=NCCCCC4)c3)nc3ccccc3c2=O)c1C` reads 0.48%; that for `COc1cccc2sc(N(CCCN(C)C)C(=O)C(c3ccccc3)c3ccccc3)nc12`, 1.13%; that for `CC1CN/C(=C\C(=O)c2ccc(Br)cc2)C(=O)N1` (stereo not drawn), 0.61%.
The result for `O=C(O)c1ccc2c(c1)C(=O)N(NC(=O)c1ccc(O)cc1)C2=O` reads -4.02%; that for `Cc1cc(=O)[nH]c(S)c1C#N`, 3.28%.
In the case of `COc1cc(OC)nc(N/N=C(\c2ccccc2)c2ccncc2)n1`, the inhibition is 1.22%.
As to `CCSc1nc2c(c(=O)[nH]1)C(c1cccnc1)C(C(=O)OC(C)C)=C(C)N2` (stereo not drawn), the inhibition was 4.8%.
For `COC(=O)[C@H](C)NC(=O)Nc1ccc(OC(F)(F)F)cc1` the value was -1.87%; for `COc1ccccc1CNC(=O)[C@@H]1CCCN1C(=O)[C@@H]1Cc2ccccc2CN1C(=O)OC(C)(C)C`, 7.62%; for `c1csc(CN2CCN(Cc3cccs3)C2c2cccs2)c1`, 17% (active).
As to `C=CCn1c(SCc2csc(C)n2)nc2scc(-c3ccc(C)o3)c2c1=O`, the inhibition was 1.45%.
The result for `O=C1CCCCC1Sc1ccc(Cl)cc1[N+](=O)[O-]` (stereo not drawn) reads -1.08%.
The result for `COc1ccc(CN(C)C(=O)CC(c2ccccc2)c2ccccc2)cc1` reads 2.03%; that for `CCn1cc(C(=O)N2CCN(C3CCCCC3)CC2)c2cc(OC)c(OC)cc2c1=O`, 20.3% (active); that for `CC(=O)Nc1ccc(CN2CCN(Cc3ccc(F)c(F)c3)C(CCO)C2)cc1` (stereo not drawn), -1.18%.
In the case of `O=C(/C=C/c1ccc([N+](=O)[O-])o1)NNC(=O)c1ccc(F)cc1`, the inhibition was 17.7% (active).
On to `O=C(CSc1nc2ccccc2[nH]1)Nc1nc(-c2ccccc2)c(-c2ccccc2)o1`, for which the inhibition was 17.5% (active).
As for `Cc1cc(C)c(C#N)c(SCC(=O)Nc2ccccc2)n1`, the inhibition was 39.5% (active).
Regarding `CC1(C)CC(=O)C/C(=N\NC(=O)c2cccs2)C1`, the inhibition is -1.64%.
`O=c1[nH]c(SCc2cccc(F)c2)nc2ccccc12`: the inhibition was -0.09%.
With `COc1ccc(CNC(=O)C2(CC3CC(c4ccccc4)=NO3)CCN(C(=O)c3cccc(O)c3)CC2)cc1` (stereo not drawn), the inhibition was -1.66%.
For `CN(CC(=O)Nc1cccc(F)c1)C(=O)C1CSC2(C)CCC(=O)N12` (stereo not drawn) the value was -4.97%; for `Cc1cccc(-n2c(C)cc(/C=N\NC(=O)c3cccs3)c2C)c1`, -1.99%.
The result for `Cc1ccc(Cl)c(NC(=O)CN2CCN(C=O)CC2)c1` reads -5.16%.
The result for `CC1CC(C)CN(CCC(=O)Nc2ccc3c(c2)CCC3)C1` (stereo not drawn) reads 40.7% (active); that for `O=C(N/N=C/c1ccc([N+](=O)[O-])o1)c1cn(-c2ccccc2)nc1-c1ccc(F)cc1`, 1.54%; that for `CCOC(=O)Nc1sc(C(=O)N(C)C)c(C)c1C(=O)OCC`, 3.33%.
On to `CCC1Oc2ccccc2N(CC(=O)NCCCN2CCN(CC)CC2)C1=O` (stereo not drawn), for which the inhibition is 1.49%.
Take `COC(=O)C1(CCSC)NC(c2ccc(OC)cc2OC)C2C(=O)N(c3cccc(C(C)=O)c3)C(=O)C21` (stereo not drawn): the inhibition is -14.2%.
With `CCOC(=O)NN1C(=O)c2ccccc2NC1c1cccc(O)c1` (stereo not drawn), the inhibition was 7.1%.
For `COc1ccccc1Oc1ccc(N/C=C2/CCCC2=O)cc1` the value was 6.01%.
Turning to `COC(=O)Cn1cnc2scc(-c3ccc(C)c(C)c3)c2c1=O`, the inhibition was 24.9% (active).
The result for `CCN(CC)C(=O)CSc1nc2ccccc2o1` reads -2.89%.
Take `O=C(c1ccc(-c2ccccc2)cc1)C1CCCN(C(=O)c2cncs2)C1` (stereo not drawn): the inhibition is 0.67%.
The result for `Cc1ccc(C(C)C)c(OCCSc2nc3ccccc3n2CC(=O)O)c1` reads 2.31%; that for `O=C(Cn1nc([N+](=O)[O-])nc1Br)NC1CCCCC1`, 56.3% (active).
With `Cc1ccc2sc(N(CCN(C)C)C(=O)/C=C/c3cccs3)nc2c1C`, the inhibition was 0.9%.
For the molecule `C=CCSc1nnc2c(n1)-c1cccc3cccc-2c13`, the inhibition is 4.82%.
